Screening results as filed in PubChem.
TMEM16A act: activators or potentiators of mouse TMEM16A chloride channel; HEK293 TMEM16A/YFP-H148Q/I152L, iodide quench fluorescence; hits give low values; B-score at 10 µM; 340,000 compounds, 0.3% hits;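 active = fluorescence-ratio B-score plate-corrected deviation score at least 3 library SD below zero, with starting fluorescence score within 5 deviations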;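 also: channel opened by trigger with iodide after compound preincubation; score built on the fluorescence ratio of max minus min over baseline; more negative score means more quench and so TMEM16A activation or potentiation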
Target sequence (Q8BHY3 whole entry, looked up): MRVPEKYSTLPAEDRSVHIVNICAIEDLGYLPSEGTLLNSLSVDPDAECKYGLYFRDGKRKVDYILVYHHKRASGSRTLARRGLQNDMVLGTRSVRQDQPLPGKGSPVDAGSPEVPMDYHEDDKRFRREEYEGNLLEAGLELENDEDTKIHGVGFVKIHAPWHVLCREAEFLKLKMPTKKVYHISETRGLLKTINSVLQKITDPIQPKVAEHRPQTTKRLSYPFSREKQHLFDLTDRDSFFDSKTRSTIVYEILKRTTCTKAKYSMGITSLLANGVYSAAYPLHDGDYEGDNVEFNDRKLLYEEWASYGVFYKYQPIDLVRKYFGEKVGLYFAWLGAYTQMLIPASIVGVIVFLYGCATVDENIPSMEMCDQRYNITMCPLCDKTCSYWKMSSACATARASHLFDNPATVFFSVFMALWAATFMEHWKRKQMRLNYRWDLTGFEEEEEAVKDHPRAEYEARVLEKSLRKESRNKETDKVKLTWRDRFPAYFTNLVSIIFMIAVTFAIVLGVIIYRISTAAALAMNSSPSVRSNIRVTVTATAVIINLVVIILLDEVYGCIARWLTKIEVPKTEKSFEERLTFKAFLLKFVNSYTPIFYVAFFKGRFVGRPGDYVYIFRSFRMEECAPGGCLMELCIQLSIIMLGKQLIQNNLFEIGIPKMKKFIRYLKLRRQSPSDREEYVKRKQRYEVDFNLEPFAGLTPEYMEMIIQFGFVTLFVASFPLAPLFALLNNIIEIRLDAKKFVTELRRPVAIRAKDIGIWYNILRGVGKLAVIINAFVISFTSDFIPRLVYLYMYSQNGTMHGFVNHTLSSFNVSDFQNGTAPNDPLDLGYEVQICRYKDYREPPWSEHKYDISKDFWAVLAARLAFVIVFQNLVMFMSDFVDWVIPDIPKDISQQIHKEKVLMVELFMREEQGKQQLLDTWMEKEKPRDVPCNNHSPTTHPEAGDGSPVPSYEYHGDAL
ANO1 block: mouse TMEM16A channel inhibition, primary screen; HEK293 TMEM16A/YFP iodide influx fluorescence, ionomycin; normalized B-score (activity score, 25-100; higher = stronger inhibition) at 10 µM; 310,000 compounds, 1.2% hits; AID 588511;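 active = ratio plate-corrected score three or more library SD toward inhibition, starting fluorescence score within five deviations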;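 also: score derived from kinetic fluorescence span divided by baseline fluorescence per well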
PKA-R1A activ: activates the PKA-R1A holoenzyme complex | P00514+P68181 | 340,000 compounds, 0.083% hits | PKA-R1A dissociation, Cy5-IP20 fluorescence polarization; scaled: DMSO 0%, 113 µM cGMP 100% | activation, % at 11.4 µM;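 active = percent activation above the mean of all tested compounds plus 3 SD, cut at about 19% in these data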;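 also: higher means more PKAc released from R1A so a rise in polarization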
CHT allo act: allosteric activators of human choline transporter CHT; Q9GZV3; CHT-expressing cells, membrane potential dye, choline EC20; hits give high values; LV-AA mutant CHT in HEK293 cells; B-score at 10 µM; 310,000 compounds, 0.49% hits;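 active = initial fluorescence not abnormally high and integrated response B-score, plate-corrected, over 3 SD above library mean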
PKA-R2B act: PKA-R2B complex activation; P22694+P31323; PKA-R2B holoenzyme dissociation, Cy5-IP20 fluorescence polarization; R2B truncated from residue 108, S112A mutant; 0% DMSO only, 100% 113 µM cGMP; activation, % at 11.4 µM; 340,000 compounds, 0.079% hits; AID 504700;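 active = activation above a cutoff set at the mean over all compounds plus 3 SD, cut at about 18% in these data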;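 also: higher means more holoenzyme dissociation and a rise in polarization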
CHT block: inhibitors of human choline transporter CHT | CHT-expressing cells, membrane potential dye, choline response; hits give low values | B-score at 10 µM | 310,000 compounds, 0.86% hits;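 active = B-score over 3 SD under the library average, and starting fluorescence ratio not unusually high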;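 also: choline stimulus applied at its EC90 after an EC20 pre-addition; B-score computed on integrated fluorescence ratio after choline addition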
CHT act confirm: human CHT activation, confirmatory screen; shares compounds with CHT allo act; CHT-expressing cells, membrane potential dye fluorescence (FDSS); % of choline EC20–EC90 response window; HEK293 expressing CHT LV-AA mutant; choline added at its EC20; activation, % at 10 µM; 2,500 compounds, 91% hits;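 active = primary screen active, with duplicate mean activation above negative control mean plus 3 SD, cut at about 11% in these data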
HEK293 MP dye: counter-screen for CHT activators: effect in parental HEK293 cells; membrane potential dye fluorescence (FDSS); measured after EC20 choline addition; ratio readout change at 10 µM, hits read low; shares compounds with CHT allo act; 2,500 compounds, 62% hits;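 active = duplicate-averaged ratio beyond 3 SD from buffer wells, up or down, though filed actives are nearly all decreases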
Numbers stand for hits; – = inactive; · = no result shown. The list is not random: actives were taken first. Their share in the collection is about 2.5%.

SMILES | TMEM16A act | ANO1 block | PKA-R1A activ | CHT allo act | PKA-R2B act | CHT block | CHT act confirm | HEK293 MP dye
CCOc1cc(-c2sc(Nc3ccc(CC)cc3)n[n+]2-c2ccccc2)ccc1OC | – | – | – | – | – | – | 42 | –
O=C(N/N=C/c1ccncc1)c1cccc([N+](=O)[O-])c1 | · | – | · | – | · | – | 49 | -51
Cc1cc[n+]2c3c(cccc13)CCC2 | – | – | – | 11 | – | – | 89 | -85
CSc1ccc(CN(C)C(=O)C(c2ccccc2)c2ccccc2)cc1 | – | – | – | 7.1 | – | – | 34 | –
Cc1ccc(N2CC(C(=O)OCc3nnc(-c4ccccc4)o3)CC2=O)cc1 (configuration not stated) | – | – | – | – | – | – | · | ·
COc1ccc2c(c1)sc(N)[n+]2Cc1cc(C)cc2cccnc12 | – | – | – | 9.6 | – | – | 54 | -38
O=C1CCCCCCCCCC/C(=N\O)CCCO1 | – | – | · | – | · | – | 14.2 | –
c1ccc2c(N3CCOCC3)nc(N3CCOCC3)nc2c1 | – | – | – | 12 | – | – | 48 | -86
Cc1cc[n+](-c2[nH]c(=O)sc2/C=N/N=C(\[O-])c2ccncc2)cc1 | – | – | – | – | – | – | · | ·
c1ccc(CCn2nnnc2CN2CCCc3ccccc32)cc1 | – | – | – | 7.3 | – | – | – | –
Cc1cc(=O)n2nc(-c3ccccc3)sc2c1C#N | – | – | – | 6.4 | – | – | 29 | -27
C[n+]1cccc2c(Br)ccc([O-])c21 | – | – | – | 6.4 | – | – | 58 | -48
CCOc1ccccc1NC(=O)CSc1nnc(-c2ccco2)o1 | – | – | – | 16 | – | – | – | –
O=C(Nc1ccccc1)c1ccc[n+](Cc2ccc([N+](=O)[O-])cc2)c1 | – | – | – | – | – | – | 42 | -32
COc1ccccc1CCNC(=O)C(=O)NCC1OCCN1C(=O)c1ccc(Cl)cc1 (configuration not stated) | – | – | – | – | – | – | · | ·
Cc1cccc2cc3c(N)c(C(=O)N4CCc5ccccc54)sc3nc12 | – | – | – | – | – | – | 26.5 | –
CN(C)c1ccc(Nc2nc(N)c3ccccc3n2)cc1 | – | – | – | 7.4 | – | – | 49 | -75
COc1cccc(CNC(=S)NC2CCCC2)c1 | – | – | – | – | – | – | · | ·
COc1ccc(C(=O)NNC(=O)C23CC4CC(CC(C4)C2)C3)cc1OC | – | · | – | · | – | · | · | ·
CN(C)CCn1c(NCc2ccc3c(c2)OCO3)nc2ccccc21 | – | – | – | – | – | – | · | ·
CCOC(=O)c1cnc2c(c(C)nn2C)c1Oc1ccc(Cl)cc1 | – | – | – | 6.39 | – | – | 27.0 | –
CC1=NN(c2ccccc2)C(=O)/C1=C/N(C)C | – | – | – | – | – | – | · | ·
Cc1nc(-c2ccccc2)cc(N2CCCC2)n1 | – | – | – | – | – | – | · | ·
CCN1c2ccccc2-c2nc3ccccc3n2C1c1cccs1 (configuration not stated) | – | – | – | 7.4 | – | – | 44.7 | –
O=C(CCc1ccccc1)NCC1(c2ccccc2)CCCC1 | – | – | – | – | – | – | · | ·
SMILES | TMEM16A act | ANO1 block | PKA-R1A activ | CHT allo act | PKA-R2B act | CHT block | CHT act confirm | HEK293 MP dye
O=C(O)/C=C/c1ccc(S(=O)(=O)Nc2ccccc2C(=O)Nc2ccc(F)cc2)cc1 | – | – | – | – | – | – | · | ·
COc1ccc(CCOC(=O)c2ccc(N)c([N+](=O)[O-])c2)cc1 | – | – | – | – | – | – | · | ·
Cc1cc(Cl)cc(C)c1OCC(=O)NC1CCCCCC1 | – | · | – | · | – | · | · | ·
CC1CCc2sc(C(=O)N(C)CC(=O)Nc3ccc(N4CCOCC4)cc3)cc2C1 (configuration not stated) | – | – | – | – | – | – | · | ·
O=C(NCc1ccccc1)c1onc(CSc2ccc(Cl)cc2)c1C(=O)NCc1ccccc1 | – | – | – | – | – | – | · | ·
CCCCCn1c(CN2CCN(c3cccc(Cl)c3)CC2)nc2c1c(=O)n(C)c(=O)n2C | – | – | – | – | – | – | · | ·
CCN(CC)CCn1c(NCc2nc3ccccc3n2Cc2ccccc2)nc2ccccc21 | – | – | – | 7.7 | – | – | 44 | –
CCCCOc1ccc(C2NC(=O)NC(C)=C2C(C)=O)cc1OCC (configuration not stated) | – | – | – | – | – | – | · | ·
COc1cc(-c2nc3ccccn3c2N)ccc1O | – | – | – | – | – | – | · | ·
Cc1cc(Nc2ncc(Cl)cc2Cl)n(-c2ccccc2C)n1 | – | – | – | 8.8 | – | – | 42 | –
CCN(CC)CCNc1cc(C)c(C#N)c2nc3ccccc3n12 | – | – | – | – | – | – | 42.0 | -81.3
CC(CCc1ccccc1)NC(=O)/C=C/c1ccc(Cl)cc1 (configuration not stated) | – | – | – | – | – | – | – | –
CCS(=O)(=O)Nc1cccc(C2=NN(S(=O)(=O)c3ccccc3)C(c3ccco3)C2)c1 (configuration not stated) | – | – | – | – | – | – | · | ·
CC(NC(=O)C1CCN(C(=O)Nc2ccccc2)CC1)c1ccccc1 (configuration not stated) | – | – | – | – | – | – | – | –
O=C(Cc1ccc(F)cc1)N/N=C/c1ccccn1 | – | – | – | – | – | – | · | ·
CCC(NC(=O)c1ccc2nc(Cc3ccc(OC)cc3)oc2c1)c1ccncc1 (configuration not stated) | – | – | – | – | – | – | · | ·
CN(C)CCCOc1nc2c(c(=O)n(C)c(=O)n2C)n1C | – | – | – | 9.1 | – | – | 49 | -55
N#Cc1cc(Sc2ccccn2)c([N+](=O)[O-])cc1C#N | – | – | – | – | – | – | 46.0 | -41.3
O=C(Nc1ccc2ccccc2c1)C(c1ccccc1)C1CCCC1 (configuration not stated) | – | – | – | – | – | – | 24 | –
